CHX counter: counter-screen for Shiga toxin inhibitors: cycloheximide protein synthesis inhibition. cell reporter, cycloheximide protein synthesis inhibition counterscreen. max response, %. 300,000 compounds, 12% hits. AID 2314; in the data active = max response mostly above about 13%, no sharp cut-off; inactive = mostly below about 14%; also: read at 38.3 µM for the half of the compounds with a filed dose; 0% is about no effect
Vaccinia mCherry: vaccinia inhibition (mCherry reporter); Vaccinia virus mCherry reporter infection, fluorescence; Potency, µM (top dose mostly 36.5 µM), for inactives: at the top dose activity change, negative = inhibition, most hits filed as inhibitors; 310,000 compounds, 0.63% hits; AID 720579; calls by dose curve; tested in A549 cells; also: potency is read from the fitted curve at half-maximal effect; % is scaled to controls: 0 for no effect and ±100 for the full control effect; nearly all actives have a fitted effect of over 35% in size
Lassa entry inh: Lassa virus entry inhibition; Lassa virus pseudotype entry inhibition, cell reporter; Potency, µM (highest dose often 37.9 µM), inactives show top-dose activity change, negative = inhibition, actives largely listed as inhibitors; 300,000 compounds, 1.2% hits; AID 540256; calls by dose curve; tested in HEK293 cells; also: potency is read from the fitted curve at half-maximal effect; % is scaled to controls: 0 for no effect and ±100 for the full control effect; nearly all actives have a fitted effect of over 50% in size
Shiga toxin inh: blocks Shiga toxin action in Vero cells | Vero cells, Shiga toxin protein synthesis inhibition reporter | inhibition, % at 38.7 µM | 290,000 compounds, 9.2% hits; in the data active = inhibition mostly above about 28%, no sharp cut-off; inactive = mostly below about 43%; also: 0% is about no effect
VACV Venus inh: vaccinia inhibition (Venus reporter). 330,000 compounds, 0.46% hits. Vaccinia virus Venus reporter expression, fluorescence. AID 720580. Potency, µM (titrated, usually from 36.5 µM), for the others: at the highest dose activity change, negative = inhibition, hits mostly inhibitors; calls by dose curve; tested in A549 cells; also: potency is read from the fitted curve at half-maximal effect; % is scaled to controls: 0 for no effect and ±100 for the full control effect; nearly all actives have a fitted effect of over 30% in size
MARV entry inh: Marburg virus entry inhibition | 300,000 compounds, 1.8% hits | Marburg virus pseudotyped entry inhibition, cell reporter | Potency, µM (top dose mostly 37.8 µM), for the others: at the top dose activity change, negative = inhibition, hits mostly inhibitors | AID 540276; calls by dose curve; tested in HEK293 cells; also: potency is read from the fitted curve at half-maximal effect; % is scaled to controls: 0 for no effect and ±100 for the full control effect
The depositor's hits bear a star; i = inactive; ? = inconclusive; . = no result shown; + = active, no number; [ ] = another dose, or the depositor's remark. The full list was thinned out, with hits kept by preference.

SMILES	CHX counter	Vaccinia mCherry	Lassa entry inh	Shiga toxin inh	VACV Venus inh	MARV entry inh
CCCCNCc1nc2ccccc2c(=O)[nH]1	10.6	-8.1%	13.5%	-10.2	-13.7%	3.3%[46.1 µM]
Cc1ccc(-n2ncc3c(NCc4ccccc4)ncnc32)cc1	111.1*	.	?	102.7*	-4.6%	5.1%
Cc1cc(OCc2nnc(SCCC(=O)O)n2-c2ccccc2)ccc1Cl	-2.1	.	.	.	.	.
CCOC(=O)c1c(C)[nH]c(N=Nc2ccc(C)cc2)c1C	31.5*	-13.4%	-0.8%	71.0	-18.7%	?
CC(C)(C)OC(=O)N[C@@H](Cc1ccccc1)c1nnc(S(=O)(=O)Cc2cccc(F)c2)o1	21.2*	.	?	32.5	?	?
COc1cc(NC(=O)C2CCN(c3nnc(C)c4c(C)n(-c5ccccc5)nc34)CC2)cc(OC)c1	.	?	-11.4%[46.1 µM]	.	?	.
C/C(=N\NC(=O)c1cccc(O)c1)c1cccc(NC(=O)c2ccc(F)cc2)c1	40.9*	.	.	68.3*	.	.
CCOc1ccc(NS(=O)(=O)c2cnc(Cl)c(Cl)c2)cc1	-3.6	?	?	-8.1	12.6µM*	?
Cc1ccccc1CNC(=O)CCCn1c(=O)c2cccn2c2cccnc21	.	-7.0%	15.6%[46.1 µM]	.	-21.1%	.
CCCCCOc1ccc(OC(=O)c2ccncc2)cc1	-3.9	.	?	9.0	.	?
CSc1cccc(N2C(=O)N(CC(=O)NCc3ccccc3Cl)c3ccccc3S2(=O)=O)c1	.	-14.2%	-20.7%[46.1 µM]	.	-19.6%	.
COc1ccc(CC(=O)NO)cc1	.	-9.8%	.	.	-12.2%	.
COc1ccc(-c2ccc3c(c2)C2CC3CCN2C(=O)C(C)(C)C)cc1 (configuration not stated)	.	?	.	.	-14.9%	.
COc1ccc(Nc2ccc([N+](=O)[O-])cn2)cc1	36.7*	-9.4%	12.5%	37.8*	-15.8%	7.4%
CC(C)C(NC(=O)c1ccccc1F)C(=O)Nc1ccc2c(c1)OCO2 (configuration not stated)	1.2	.	9.0%	26.7	.	?
CCn1c2ccccc2c2cc(NC(=O)CNCc3ccccc3OC)ccc21	-3.9	?	?	-8.4	-25.6%	5.62µM*
COC(=O)c1cc(CSc2nc3ccccc3[nH]2)oc1C	32.3*	i	?	36.2*	-19.5%	?
CCCCc1nc2cc(C(=O)N3CCC(OCCOC)CC3)ccc2o1	27.7*	i	9.5%[46.1 µM]	72.6*	-20.0%	?
COc1ccc(C)cc1NC(=O)NCc1ccco1	1.9	-2.7%	9.6%	-2.6	-3.2%	22.9%[14.2 µM]
CCOC(=O)Cc1csc(NC(=S)NC(=O)c2ccccc2Br)n1	20.5*	-21.5%	2.6%	13.7	-9.2%	?
Cc1ccc(Nc2nc(-c3sc(C)nc3C)cs2)cc1	24.8*	.	.	57.7*	.	.
COc1ccc2cc(CN(CC3CCCO3)S(=O)(=O)c3ccc(C(C)=O)cc3)c(=O)[nH]c2c1 (configuration not stated)	19.3*	i	-0.1%	63.5*	-4.9%	14.4%
CC(C)=CCN1C(=O)[C@]2(O[C@H](COc3ccccc3)CC3=CCCC32)c2c(Br)cccc21 (some centres not stated)	.	.	.	.	.	-17.0%[14.2 µM]
CC(C)CCN1C(=O)c2ccc(C(=O)Nc3ccc(Br)cc3C(=O)O)cc2C1=O	-0.9	.	.	-4.6	.	.
COc1cccc(-c2ccnc(-n3ncc(C(=O)NCC(C)(C)CN(C)C)c3C)n2)c1	.	-14.2%	.	.	-10.7%	.
SMILES	CHX counter	Vaccinia mCherry	Lassa entry inh	Shiga toxin inh	VACV Venus inh	MARV entry inh
CCOC(=O)Cc1nn(Cc2nc(-c3ccc(C)cc3)cs2)c(=O)c2ccccc12	1.1	.	.	-5.8	.	.
C=CCNc1nc(-c2ccccn2)nnc1-c1ccccc1	-2.9	28.2µM*	?	4.1	?	?
O=S(=O)(N[C@H]1C[C@@H](NS(=O)(=O)OCC(Cl)(Cl)Cl)C2CCCCC21)OCC(Cl)(Cl)Cl (some centres not stated)	-2.2	?	.	-6.7	10µM*	.
Clc1cccc(Cl)c1C1Nc2cccc3cccc(c23)N1	2.7	?	?	4.7	-2.0%	?
CN(C(=O)c1ccc2c(c1)OCO2)C1CCS(=O)(=O)C1 (configuration not stated)	.	-8.4%	10.6%	.	-4.6%	8.6%
Cc1ccccc1CSCc1nc2ccccc2[nH]1	32.3*	-15.0%	?	38.7*	-21.7%	?
CCN1CCN(c2ncc3c(n2)CCN(Cc2ccccc2C)C3)CC1	.	-16.3%	-15.4%[46.1 µM]	.	-16.3%	.
Cc1ccc(NC(=O)c2scc3c2CCCC3)cc1	54.0*	-10.6%	?	73.5*	1.1%	?
Cc1ccc(-n2cc(CCCCCCCCC(=O)O)nn2)cc1	1.4	-10.7%	.	-1.0	-1.9%	.
COc1cccc(-c2cc3c(c(OC)c2)OCCN(Cc2cccn2-c2ccccn2)C3)c1	.	-16.2%	.	.	-0.6%	.
Cc1ccc(OC(=O)c2cccc(S(=O)(=O)N3CCCC3)c2)c(-n2nc3ccccc3n2)c1	68.9*	-25.2%	19.0%	+	-11.1%	-0.3%
COc1ccccc1CNCC(=O)Nc1ccc(N(C)C)cc1	50.0*	.	.	110.8*	.	.
CSCCNC(=O)c1ccc2nc(C3CCCCC3)oc2c1	20.1*	i	-9.8%	85.5*	0.8%	?
O=C(N/N=C/c1ccccc1O)c1cccc2ccccc12	13.2*	.	.	21.2	.	.
COc1ccc(C)cc1NC(=O)c1cc2ccccc2o1	40.1	.	2.5%	41.8	.	14.6%
CCn1c(CCCOc2ccc(Cl)cc2Cl)n[nH]c1=S	21.2*	-15.3%	1.2%[46.1 µM]	56.8*	-26.9%	10.3%[46.1 µM]
Cc1nc(C(C)NC(=O)CCc2nnc(CCCc3ccccc3)o2)c(C)s1 (configuration not stated)	31.7*	-13.1%	15.8%	74.8*	-6.9%	-1.2%[46.1 µM]
Cc1ccc(C)c(OCCn2c(C3CC(=O)N(Cc4ccc(F)cc4)C3)nc3ccccc32)c1 (configuration not stated)	.	-14.5%	-7.5%[46.1 µM]	.	-17.8%	-22.6%[46.1 µM]
COc1cccc(C(=O)c2cn(CC(=O)NCc3ccccc3)c3nc(C)ccc3c2=O)c1	.	-5.0%	-1.1%[46.1 µM]	.	-12.2%	.
Cc1ccc(N2C(=O)c3ccc(N)cc3C2=O)cc1C	30.8*	.	2.8%	118.7*	.	1.7%
CCCC1Oc2ccccc2C(=O)N(CC(=O)c2ccc3c(c2)OCCO3)C1=O (configuration not stated)	20.6*	-2.5%	?	28.6	-8.0%	?
Cc1cc(C)c(S(=O)(=O)N2CCN(C(=O)c3c(C)nn(-c4ccccc4)c3Cl)CC2)c(C)c1	.	i	?	.	?	14.1µM*

Assay outcomes deposited in PubChem BioAssay by National Center for Advancing Translational Sciences (NCATS).
